Where “and” joins values, the source holds several entries; their conditions need not be identical. Equal entries are not always repeated. Out of some 5,500 compounds screened, about 2,000 (36%) were called active. Another 18% or so got no clear call; they are omitted. No stated cut-off is given here; in the data, active means normalized growth mostly below about 0.91 (no sharp cut-off); inconclusive means no clear call, values can overlap the other calls; inactive means mostly above about 0.92. The list shows a part of the results.
Test: chemical genetic growth profiling, strain panel (AID 1159580);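 further: tested at 20 µM; growth read once vehicle control cultures reached saturation at 30 °C; 1 = growth at the plate median or of vehicle wells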
Conditions: S. cerevisiae deletion strains, growth OD

Measured: normalized growth

CCCCC(CC)CN=C(N)NC(N)=NCCCCCCN=C(N)NC(N)=NCC(CC)CCCC (stereo not drawn)
active: locus YAL021C, strain ccr4, stronger effect = lower value 0.063 | locus YAL026C, strain drs2, stronger effect = lower value 0.0642 | locus YAL030W, strain snc1, stronger effect = lower value 0.0574 | locus YBL061C, strain skt5, stronger effect = lower value 0.0589 | locus YBR009C, strain hhf1, stronger effect = lower value 0.0622 | locus YBR021W, strain FUR4, stronger effect = lower value 0.097 | locus YBR023C, strain chs3, stronger effect = lower value 0.064 | locus YBR171W, strain sec66, stronger effect = lower value 0.0773 | locus YBR229C, strain ROT2, stronger effect = lower value 0.056 | locus YBR231C, strain swc5, stronger effect = lower value 0.0612 | locus YBR279W, strain paf1, stronger effect = lower value 0.0581 | locus YCL011C, strain gbp2, stronger effect = lower value 0.0577 | locus YCL016C, strain dcc1, stronger effect = lower value 0.0603 | locus YCL029C, strain bik1, stronger effect = lower value 0.0601 | locus YCL069W, strain vba3, stronger effect = lower value 0.0617 | locus YCR088W, strain abp1, stronger effect = lower value 0.0627 | locus YDL005C, strain med2, stronger effect = lower value 0.0747 | locus YDL035C, strain GPR1, stronger effect = lower value 0.0524 | locus YDL040C, strain nat1, stronger effect = lower value 0.0565 | locus YDL074C, strain BRE1, stronger effect = lower value 0.0887 | locus YDL101C, strain DUN1, stronger effect = lower value 0.0654 | locus YDL134C, strain PPH21, stronger effect = lower value 0.0565 | locus YDL185W, strain tfp1, stronger effect = lower value 0.0566 | locus YDL192W, strain arf1, stronger effect = lower value 0.0604 | locus YDR001C, strain nth1, stronger effect = lower value 0.061 | locus YDR069C, strain doa4, stronger effect = lower value 0.0611 | locus YDR101C, strain arx1, stronger effect = lower value 0.0576 | locus YDR137W, strain rgp1, stronger effect = lower value 0.0839 | locus YDR159W, strain sac3, stronger effect = lower value 0.086 | locus YDR162C, strain NBP2, stronger effect = lower value 0.0531 | locus YDR195W, strain ref2 0.115 | locus YDR297W, strain sur2, stronger effect = lower value 0.0561 | locus YDR318W, strain mcm21, stronger effect = lower value 0.0605 | locus YDR334W, strain swr1, stronger effect = lower value 0.0645 | locus YDR335W, strain msn5, stronger effect = lower value 0.062 | locus YDR388W, stronger effect = lower value 0.0558 | locus YDR392W, strain spt3, stronger effect = lower value 0.0874 | locus YDR502C, strain sam2, stronger effect = lower value 0.0583 | locus YEL003W, strain gim4, stronger effect = lower value 0.054 | locus YEL037C, strain rad23, stronger effect = lower value 0.0582 | locus YEL061C, strain CIN8 (second series), stronger effect = lower value 0.06 | locus YEL061C, strain CIN8, stronger effect = lower value 0.0537 | locus YER015W, strain faa2, stronger effect = lower value 0.0615 | locus YER016W, strain bim1, stronger effect = lower value 0.0587 | locus YER110C, stronger effect = lower value 0.0718 | locus YER111C, strain swi4, stronger effect = lower value 0.0729 | locus YER155C, strain BEM2 (second series), stronger effect = lower value 0.09 | locus YER155C, strain BEM2, stronger effect = lower value 0.0673 | locus YER167W, strain BCK2, stronger effect = lower value 0.0573 | locus YFR010W, strain ubp6, stronger effect = lower value 0.0674 | locus YGL078C, strain dbp3, stronger effect = lower value 0.0573 | locus YGL086W, strain mad1, stronger effect = lower value 0.0562 | locus YGL167C, strain pmr1, stronger effect = lower value 0.071 | locus YGL173C, strain kem1, stronger effect = lower value 0.0685 | locus YGL227W, strain vid30, stronger effect = lower value 0.0653 | locus YGL240W, strain doc1, stronger effect = lower value 0.0743 | locus YGL248W, strain PDE1, stronger effect = lower value 0.0546 | locus YGL253W, strain hxk2, stronger effect = lower value 0.0547 | locus YGR078C, strain PAC10, stronger effect = lower value 0.0524 | locus YGR135W, strain pre9, stronger effect = lower value 0.0595 | locus YGR252W, strain gcn5, stronger effect = lower value 0.113 | locus YHR013C, strain ard1, stronger effect = lower value 0.109 | locus YHR027C, strain rpn1, stronger effect = lower value 0.0612 | locus YHR030C, strain SLT2, stronger effect = lower value 0.0544 and 0.0908 | locus YHR079C, strain IRE1 (second series), stronger effect = lower value 0.0569 | locus YHR079C, strain IRE1, stronger effect = lower value 0.106 | locus YHR094C, strain hxt1, stronger effect = lower value 0.0581 | locus YHR129C, strain ARP1, stronger effect = lower value 0.0586 | locus YHR142W, strain chs7, stronger effect = lower value 0.0728 | locus YHR200W, strain rpn10, stronger effect = lower value 0.0601 | locus YIL066C, strain RNR3, stronger effect = lower value 0.0539 | locus YIL073C, strain SPO22, stronger effect = lower value 0.104 | locus YIL125W, strain kgd1, stronger effect = lower value 0.0595 | locus YIR030C, strain dcg1, stronger effect = lower value 0.0594 | locus YJL092W, strain hpr5, stronger effect = lower value 0.0605 | locus YJL095W, strain BCK1 (second series), stronger effect = lower value 0.0569 | locus YJL095W, strain BCK1, stronger effect = lower value 0.0657 and 0.0991 | locus YJL115W, strain asf1, stronger effect = lower value 0.0737 | locus YJL129C, strain trk1, stronger effect = lower value 0.0818 | locus YJL134W, strain LCB3, stronger effect = lower value 0.0522 | locus YJL154C, strain vps35, stronger effect = lower value 0.0612 | locus YJL164C, strain tpk1, stronger effect = lower value 0.06 | locus YJL166W, strain qcr8, stronger effect = lower value 0.0603 | locus YJL168C, strain set2, stronger effect = lower value 0.0617 | locus YJL187C, strain SWE1 (second series), stronger effect = lower value 0.0584 | locus YJR043C, strain POL32, stronger effect = lower value 0.0684 | locus YJR066W, strain TOR1, stronger effect = lower value -0.00183 | locus YJR075W, strain HOC1, stronger effect = lower value 0.0661

Reference: PubChem BioAssay AID1159580 (chemical genetic matrix, 2015)
